Results on ten compounds are retold here after PubChem BioAssay (Tox21).

Inconclusive results are not listed. Activity calls are given as the source filed them. Unless noted, the call rests on the fitted dose curve; in most records, active means well fitted curve in the direction sought with a large enough effect in the repeat runs; inconclusive means weak or mixed curves; inactive means no such curve, though single readings can be large; an effect the other way counts as inactive or inconclusive.

Assay [1] can be described thus: qHTS assay to identify small molecule antagonists of the glucocorticoid receptor (GR) signaling pathway - cell viability counter screen (AID 720693). Further: nearly all actives have a fitted effect of over 55% in size.
A short description of assay [2]: qHTS assay for identifying genotoxic compounds that show differential cytotoxicity against isogenic chicken DT40 cell lines with known DNA damage response pathways - wild type cell line (AID 743012). Further: nearly all actives have a fitted effect of over 60% in size. Further: potency means the concentration at half of the fitted maximal effect. In a few lines:
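Cells (DT40 wild type, 300/well) are treated with DMSO-dissolved compounds after a ~0.5 h pre-incubation and kept 40 h at 37 C/5% CO2. Viability is then measured by CellTiter-Glo luminescence following 30 min at room temperature.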
A general note: qHTS replaces the single test concentration by a dilution series.

The nature of assay [3]: qHTS assay for identifying genotoxic compounds that show differential cytotoxicity against isogenic chicken DT40 cell lines with known DNA damage response pathways - Rev3 mutant cell line (AID 743014). Further: nearly all actives have a fitted effect of over 55% in size. Further: potency means the concentration at half of the fitted maximal effect.
Assay [4] is described as follows: qHTS assay to identify small molecule antagonists of the androgen receptor (AR) signaling pathway - cell viability counter screen (AID 743033; further: nearly all actives have a fitted effect of over 45% in size).
Assay [5] in a line: qHTS assay to identify small molecule antagonists of the androgen receptor (AR) signaling pathway using the MDA cell line - cell viability counter screen (AID 743041; further: nearly all actives have a fitted effect of over 45% in size). An outline of the steps:
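Same-well cytotoxicity was assessed by CellTiter-Fluor in MDA-kb2 AR-luc cells after 16 h of compound treatment under R1881 agonism.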

The nature of assay [6]: qHTS assay to identify small molecule antagonists of the thyroid receptor (TR) signaling pathway - cell viability counter screen (AID 743064). Further: nearly all actives have a fitted effect of over 50% in size. An outline of the steps:
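Plate GH3.TRE-Luc cells; incubate 4 h at 37 °C; add compound, then T3 to 1 nM final; incubate 23.5 h; add CellTiter-Fluor; incubate 30 min at 37 °C, 5% CO2; read fluorescence.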

Assay [7] can be described thus: qHTS assay to identify small molecule antagonists of the thyroid receptor (TR) signaling pathway (AID 743065). Further: series mostly up to about 70 µM; nearly all actives have a fitted effect of over 55% in size. In a few lines:
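GH3.TRE-Luc rat pituitary cells (two TREs driving luciferase) were dosed with compound, then stimulated with 1 nM T3 (final) for 23.5 h at 37 C. ONE-Glo luminescence was the read-out, with CellTiter-Fluor fluorescence as the cytotoxicity counter-screen.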

Assay [8] relates to thyroid hormone receptor (rat, GH3 cells). Put plainly: qHTS assay to identify small molecule agonists of the thyroid receptor (TR) signaling pathway (AID 743066; calls by dose curve).
Assay [9] has as its target Estrogen receptor (Homo sapiens) (UniProt P03372). Put plainly: qHTS assay to identify small molecule antagonists of the estrogen receptor alpha (ER-alpha) signaling pathway (AID 743069; active means well fitted curve in the direction sought with a large enough effect in the signal ratio in the repeat runs, not every such curve was filed as active; the % refers to the signal ratio). In a few lines: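 Reporter cells (ER-alpha-bla, HEK293 background) are conditioned overnight in stripped-serum medium (2% charcoal-stripped FBS). Compound and 17beta-estradiol exposure runs 18 hr at 37C, 5% CO2.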

A short description of assay [10]: qHTS assay to identify small molecule antagonists of the estrogen receptor alpha (ER-alpha) signaling pathway - cell viability counter screen (AID 743074; calls by dose curve;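 further: HEK293 cells carrying ER-alpha-UAS-bla reporter stimulated with 17beta-estradiol; nearly all actives have a fitted effect of over 45% in size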).
Assay [11] has as its target Estrogen receptor (Homo sapiens) (UniProt P03372). Put plainly: qHTS assay to identify small molecule agonists of the estrogen receptor alpha (ER-alpha) signaling pathway (AID 743075; calls by dose curve;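 further: HEK293 GripTite cells with ER-alpha and UAS-driven beta-lactamase reporter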).
Assay [12] has the same target. Briefly: qHTS assay to identify small molecule agonists of the estrogen receptor alpha (ER-alpha) signaling pathway using the BG1 cell line (AID 743079). Further: nearly all actives have a fitted effect of over 20% in size.
The nature of assay [13]: qHTS assay to identify small molecule antagonists of the estrogen receptor alpha (ER-alpha) signaling pathway using the BG1 cell line - cell viability counter screen (AID 743081).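 Further: compound given together with 17beta-estradiol as the ER stimulus; series mostly up to about 70 µM; nearly all actives have a fitted effect of over 45% in size.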
The next assay has as its target Aromatase (Homo sapiens) (UniProt P11511). Briefly: qHTS assay to identify aromatase inhibitors (AID 743083). Further: nearly all actives have a fitted effect of over 55% in size. Further: potency means the concentration at half of the fitted maximal effect.
Assay [14] in a line: qHTS assay for identifying genotoxic compounds that show differential cytotoxicity against isogenic chicken DT40 cell lines with known DNA damage response pathways - Rad54/Ku70 mutant cell line (AID 743015). Further: nearly all actives have a fitted effect of over 60% in size.
Assay [15] can be described thus: qHTS assay to identify small molecule antagonists of the estrogen receptor alpha (ER-alpha) signaling pathway using the BG1 cell line (AID 743080; calls by dose curve;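 further: BG1 cells stimulated with 17beta-estradiol alongside compound; series mostly up to about 70 µM; nearly all actives have a fitted effect of over 25% in size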). In a few lines:
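BG1-Luc-4E2 cells (endogenous full-length ER-alpha, stable 4×ERE-luciferase) were starved 5 days in phenol-red-free medium with 10% charcoal-stripped FBS, plated 24 h, then given compound plus 17beta-estradiol for 21.5 h at 37 C; ONE-Glo luminescence read after 30 min.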

Sequence of Estrogen receptor (Homo sapiens) (P03372 whole entry, looked up): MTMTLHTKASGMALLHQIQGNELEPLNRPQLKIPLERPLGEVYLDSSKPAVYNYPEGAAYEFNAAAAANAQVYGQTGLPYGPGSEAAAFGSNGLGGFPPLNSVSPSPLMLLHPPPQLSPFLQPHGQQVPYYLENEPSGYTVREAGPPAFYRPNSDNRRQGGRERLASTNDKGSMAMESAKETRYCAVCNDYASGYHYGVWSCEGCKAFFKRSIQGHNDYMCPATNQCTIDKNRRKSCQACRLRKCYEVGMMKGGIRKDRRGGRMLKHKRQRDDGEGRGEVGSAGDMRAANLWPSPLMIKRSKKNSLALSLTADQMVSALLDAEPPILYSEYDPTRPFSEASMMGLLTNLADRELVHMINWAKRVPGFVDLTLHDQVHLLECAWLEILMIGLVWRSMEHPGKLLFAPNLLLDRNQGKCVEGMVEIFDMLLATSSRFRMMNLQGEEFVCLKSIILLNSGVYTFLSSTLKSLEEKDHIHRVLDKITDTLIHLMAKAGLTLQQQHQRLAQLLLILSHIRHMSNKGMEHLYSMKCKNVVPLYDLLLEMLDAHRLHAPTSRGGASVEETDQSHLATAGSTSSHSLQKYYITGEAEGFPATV
Sequence of Aromatase (Homo sapiens) (P11511 whole entry, looked up): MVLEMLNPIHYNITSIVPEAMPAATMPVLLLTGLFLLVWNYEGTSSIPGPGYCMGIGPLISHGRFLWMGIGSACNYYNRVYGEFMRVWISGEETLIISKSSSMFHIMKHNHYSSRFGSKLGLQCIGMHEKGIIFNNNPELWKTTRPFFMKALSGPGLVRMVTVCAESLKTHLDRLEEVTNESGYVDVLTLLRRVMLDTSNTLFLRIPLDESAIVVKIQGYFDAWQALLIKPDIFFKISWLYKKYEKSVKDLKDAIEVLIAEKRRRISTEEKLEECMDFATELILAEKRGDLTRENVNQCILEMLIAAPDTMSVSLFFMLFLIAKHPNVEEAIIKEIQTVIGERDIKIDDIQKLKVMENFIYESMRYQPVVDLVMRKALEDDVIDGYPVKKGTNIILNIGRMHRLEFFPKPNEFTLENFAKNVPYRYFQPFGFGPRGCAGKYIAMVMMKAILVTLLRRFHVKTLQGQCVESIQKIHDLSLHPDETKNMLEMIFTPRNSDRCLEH

With `CCCCCCCCN(C)C`, the Potency entry in assay [1], in assay [2], in assay [3], in [4], in assay [5] and in assay [6] was “inactive” throughout. The Potency entry in assay [7], in assay [8], in assay [9], in assay [11], in assay [12] and in assay [13] was “inactive” throughout. Also, the Potency entry in the assay with Aromatase (Homo sapiens) was “inactive”. For the same compound, the compound was classed as inactive in [10].

Regarding `CCCCCCCCCCCCC(=O)O`, the Potency result in assay [1], in assay [2], in assay [3], in [4], in assay [5] and in assay [6] was “inactive” throughout. In addition, the Potency entry (in assay [7]; in assay [8]; in [11]; in assay [13]; in the assay with Aromatase (Homo sapiens)) was “inactive” in each case. Further, in assay [10], the result was inactive.

As to `Cc1c(Cn2ccnc2)c2ccccc2n1CCC(=O)O`, the Potency entry in [1], in assay [2], in assay [3], in assay [4], in [5] and in assay [6] was “inactive” throughout. In addition, the Potency entry (in assay [8]; in assay [13]; with Aromatase (Homo sapiens)) was “inactive” in each case.

As to `CCCCCCCCCCCCCCCCCBr`, the Potency result in assay [1], in [2], in [3], in [4], in assay [5] and in [6] was “inactive” each time. For the same compound, the Potency entry (in [7]; in [8]; in assay [13]; with Aromatase (Homo sapiens)) was “inactive” each time. Moreover, the call in [10] was inactive.

For the compound `CCOC(=O)C1=NN(c2ccccc2)C(=O)C1`, the Potency entry in [1], in assay [2], in assay [14], in assay [4], in [5] and in assay [6] was “inactive” in each case. Besides, the Potency entry (in assay [7]; in [8]; in [11]; in assay [12]; in [13]; with Aromatase (Homo sapiens)) was “inactive” each time. Besides, in assay [10], the outcome was inactive.

As for `SC1CCCC1`, the Potency entry in [1], in [2], in assay [3], in assay [4], in assay [5] and in assay [6] was “inactive” throughout. Moreover, the Potency result (in [8]; in assay [9]; in [11]; in assay [15]; in [13]; with Aromatase (Homo sapiens)) was “inactive” in each case. The outcome in assay [10] was inactive.

Turning to `CC(=O)/C(C)=C/C1C(C)=CCCC1(C)C` (stereo unspecified), the Potency entry in assay [1], in [2], in assay [3], in [4], in assay [5] and in [6] was “inactive” throughout. The Potency result (in assay [9]; in [11]; in assay [12]; in assay [15]; in assay [13]; in the assay with Aromatase (Homo sapiens)) was “inactive” in each case. Moreover, in [10], the compound was classed as inactive.

As to `CC(Cc1cccc(C(F)(F)F)c1)NCCOC(=O)c1ccccc1` (stereo unspecified), the Potency entry in assay [1] and in assay [13] was “inactive” in each case. The Potency in assay [2] is 18.8 µM (active); in assay [3], 23.7 µM (active); with Aromatase (Homo sapiens) it was 29.8 µM (active). Further, in [10], the result was inactive.

As to `CCOC(=O)CC(C)C`, the Potency entry in assay [1], in assay [2], in assay [3], in assay [4], in assay [5] and in [6] was “inactive” each time. The Potency entry in assay [8], in [9], in [11], in assay [12], in [15] and in assay [13] was “inactive” each time. The Potency entry with Aromatase (Homo sapiens) is “inactive”. Further, in [10], the result was inactive.

In the case of `Oc1ccc2c(c1)OCO2`, the Potency result in assay [1], in assay [4], in assay [5], in assay [6], in [8] and in assay [15] was “inactive” each time. Moreover, the Potency result (in [13]; in the assay with Aromatase (Homo sapiens)) was “inactive” throughout. Moreover, the Potency in [2] and in [3] was 54 µM (active) throughout. The compound was called inactive in assay [10].
